# Measurements published in PubChem BioAssay (EPA / NIEHS).
# The source holds several records for some structures; these can differ, active in one and inactive in another. Active and inactive are the calls of the source. The calls were made as follows: active = hit-call score of the fitted dose curve at least 0.9, where 1 is the maximum; inactive = score below 0.9.
# Assay: CCTE_Shafer_MEA_dev_per_network_spike_spike_percent: CCTE's Neural Network Formation Assay for Percent of Spikes in a Network Spike, Shafer Lab (AID 2284054)
# Description: CCTE_Shafer_MEA_dev assay is conducted using Axion Biosystems 48 well microelectrode array (MEA) plates and Maestro recording system. Each well of the MEA plate contains a grid of 16 microelectrodes embedded in the culture surface. Electrically active cells, such as neurons, can be cultured over the electrodes, and electrical activity in these cells can be recorded extracellularly. The spontaneous firing of neurons is captured from each electrode on a microsecond timescale providing both temporally and spatially precise data. […] The CCTE_Shafer_MEA_dev assay uses primary cultures of rat cortical neurons. Recordings are made on days post-plating 5, 7, 9 and 12. As these cultures mature over time, neural networks develop functional activity and form cohesive networks in which electrical activity can be highly coordinated. CCTE_Shafer_MEA_dev_per_network_spike_spike_percent is 1 of 19 assay components of the CCTE_Shafer_MEA_dev assay. It measures the percent of spikes (action potential firings) in a network spike (temporally-clustered group of spikes across multiple electrodes) as the number of spikes that occur within a 0.05 s time window at the peak of a network spike divided by the total number of spikes during a recording in a microelectrode array (MEA) using Axion Biosystems Maestro 768 channel amplifier with the AxIS adaptive spike detector. To collapse across multiple recordings made on days post-plating 5, 7, 9 and 12, the trapezoidal area-under-the-curve of the component is calculated.Data from the assay component CCTE_Shafer_MEA_dev_per_network_spike_spike_percent was analyzed into 1 assay endpoint. This assay endpoint, CCTE_Shafer_MEA_dev_per_network_spike_spike_percent, was analyzed in the negative analysis fitting direction relative to DMSO as the negative control and baseline of activity. Using a type of functional reporter, gain or loss-of-signal activity can be used to understand electrical activity.
# On the day prior to culture, each well was coated thoroughly with 150 uL of 0.05% polyethyleneimine (PEI, Sigma Cat P3143) in 50 mM HEPES (Sigma Cat H7523) at a pH of 8. The plate was incubated at 37C for one hour. PEI was rinsed out with 500 uL of sterile water three times. Plates were stored at 4C until the day of culture. This culture was plated at a seeding density of 1.5 x 10^5 cells/well on a 48-well MEA plate, prepared as described above. Cells were administered via a 25 uL media/laminin ([…]; Sigma Cat L2020-1MG) drop directly onto the microelectrode array, as adding the cells with the laminin results in better attachment than pre-coating with laminin. After 2 hours, an additional 475 uL of cortical media was added and the cells returned to the incubator. Exposure starts at day 0 of plating and is continued over twelve days of network development until the experiment is terminated. Cells are fed with fresh medium on DIV 5 and 9, following the recordings on those days. The entire volume of media in the well is exchanged and any vehicle or compound treatment is renewed. Complete details are found in OP-NHEERL/ISTD/SBB/TJS/2015-03-r0 (available on request, email shafer.tim@epa.gov). Measurement of the electrical activity is non-invasive, and recordings can be made from the same plate over multiple different days of the culture. In cortical neurons, this allows for the measurement of extracellular action potentials over the period during which networks form in the MEA plate.
SMILES,AC50,outcome
CN(C)c1ccc(C(=N)c2ccc(N(C)C)cc2)cc1,1.63 µM (active),
Nc1ncn([C@@H]2O[C@H](CO)[C@@H](O)[C@H]2O)c(=O)n1,4.31 µM (active),inactive
c1ccc2c(c1)ccc1cc3c(ccc4ccccc43)cc12,,inactive
CCOC(F)(F)C(F)(F)C(F)(F)C(F)(F)F,,inactive
N[C@H]1C(O)O[C@H](CO)[C@H](O)[C@@H]1O (stereo not given in full),27.4 µM (active),
COC(F)(F)C(F)(C(F)(F)F)C(F)(F)F,,inactive
CC=CC(F)(F)C(F)(F)C(F)(F)F,3.82 µM (active),
FC(F)=C(F)OC(F)(F)C(F)(F)C(F)(F)F,,inactive
CC1(C)S[C@@H]2[C@H](NC(=O)COc3ccccc3)C(=O)N2[C@H]1C(=O)O,,inactive
